Screening data deposited in PubChem BioAssay by several laboratories.
NPR2 activator: GC-B (human) receptor activation. HEK293-GC-B cells, CNP EC30, cGMP TR-FRET; 0% at EC30 CNP, 100% saturating CNP. hit rate 0.11% among 370,000. activation, % at 10 µM. P20594. AID 1920062;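 active = activation at 10 µM reaching about 35% in either raw or pattern-adjusted values, limit read from the data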
Target sequence (P20594 whole entry, looked up): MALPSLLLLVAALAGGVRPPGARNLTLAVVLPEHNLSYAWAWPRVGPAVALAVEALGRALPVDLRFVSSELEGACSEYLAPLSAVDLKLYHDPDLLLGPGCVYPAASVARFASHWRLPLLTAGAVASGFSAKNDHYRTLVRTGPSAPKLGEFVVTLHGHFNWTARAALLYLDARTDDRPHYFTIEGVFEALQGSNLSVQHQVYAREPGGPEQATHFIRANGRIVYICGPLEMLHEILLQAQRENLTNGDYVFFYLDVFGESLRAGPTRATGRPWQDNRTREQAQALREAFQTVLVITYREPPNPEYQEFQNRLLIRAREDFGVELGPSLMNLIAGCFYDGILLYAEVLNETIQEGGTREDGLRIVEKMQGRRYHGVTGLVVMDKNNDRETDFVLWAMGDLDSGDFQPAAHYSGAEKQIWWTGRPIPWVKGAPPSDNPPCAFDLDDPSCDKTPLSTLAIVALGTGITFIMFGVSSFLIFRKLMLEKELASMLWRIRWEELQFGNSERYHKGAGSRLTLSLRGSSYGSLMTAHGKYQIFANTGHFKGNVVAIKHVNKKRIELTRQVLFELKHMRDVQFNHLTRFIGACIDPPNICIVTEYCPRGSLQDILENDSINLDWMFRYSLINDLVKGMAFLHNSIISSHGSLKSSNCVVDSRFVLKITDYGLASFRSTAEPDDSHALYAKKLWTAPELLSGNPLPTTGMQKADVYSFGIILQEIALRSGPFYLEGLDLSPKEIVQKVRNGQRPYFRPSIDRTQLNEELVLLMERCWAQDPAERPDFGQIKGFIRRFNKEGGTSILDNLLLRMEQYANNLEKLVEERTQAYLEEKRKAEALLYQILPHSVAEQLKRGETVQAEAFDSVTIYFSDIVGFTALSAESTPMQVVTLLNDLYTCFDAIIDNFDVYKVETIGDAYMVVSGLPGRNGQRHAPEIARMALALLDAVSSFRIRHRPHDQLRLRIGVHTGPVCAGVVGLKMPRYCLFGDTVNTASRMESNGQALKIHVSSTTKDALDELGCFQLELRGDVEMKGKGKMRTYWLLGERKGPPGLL
ADAM10 inh: inhibitors of human ADAM10; O14672; inhibition, % at 7 µM; hit rate 0.62% among 370,000; recombinant ADAM10, EDANS/DABCYL FRET peptide cleavage, 3 h;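 active = inhibition above a per-campaign cutoff equal to the mean of compounds falling between control-based bounds plus 3 SD, cut at about 20% in these data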;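 also: 0% = DMSO wells while the 100% control is not disclosed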
NPR1 activator: GC-A (human) enzyme activation; HEK293 GC-A cells, cGMP TR-FRET, EC30 ANP; 0% at EC30 ANP, 100% saturating ANP; AID 1671463; hit rate 0.14% among 370,000; activation, % at 10 µM; P16066; in the data active = activation above about 40%
ADAM17 inh: ADAM17 inhibition, QFRET primary screen. inhibition, % at 6.95 µM. hit rate 0.83% among 370,000. recombinant ADAM17, EDANS/DABCYL FRET peptide cleavage. P78536;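 active = inhibition above the mean of compounds lying between control limits plus 3 SD, set per campaign, cut at about 8.5% in these data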;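 also: 0% = DMSO-only wells as the low control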
ADAM10 counter: counter-screen for ADAM17 exosite inhibitors: inhibitors of human ADAM10. hit rate 47% among 2,900. shares compounds with ADAM17 inh. recombinant ADAM10, EDANS/DABCYL FRET peptide cleavage, 3 h. AID 743256. inhibition, % at 6.95 µM;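 active = mean inhibition over the triplicate runs exceeds the activity threshold set in the earlier primary screen, cut at about 20% in these data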;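 also: 0% = DMSO wells and 100% = marimastat wells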
ADAM17 confirm: confirmation of inhibitors of human ADAM17; hit rate 65% among 2,900; recombinant ADAM17, EDANS/DABCYL QFRET peptide cleavage; shares compounds with ADAM17 inh; inhibition, % at 6.95 µM; AID 743257;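 active = mean inhibition across replicates above the hit cutoff set in the primary screen, cut at about 8.5% in these data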;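 also: 0% = DMSO wells and 100% = marimastat wells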
Numbers without * were called inactive; . = no result given. Hits are enriched below; roughly 1.3% of the tested compounds scored in any of these assays.

SMILES	NPR2 activator	ADAM10 inh	NPR1 activator	ADAM17 inh	ADAM10 counter	ADAM17 confirm
C#Cc1ccc([C@@H]2C=C(C(=O)Nc3ccccc3)O[C@H](OCC)[C@H]2CCCO)cc1	0	16	0	11*	11	8
Cc1nn(C)c(C(=O)N/N=C/c2cccnc2)c1Br	-2	4	6	1	.	.
Cc1ccc(C(=O)OCC(=O)c2c[nH]c3ccccc23)cc1S(=O)(=O)N1CCOCC1	0	-3	0	10.0*	-7	3
CC/C(=N\NC(=O)c1ccc2c(c1)OCO2)c1ccccc1	4	-8	2	-3	.	.
CC(C)(C)n1nnnc1C(c1ccccc1)N1CCN(CCN2CCOCC2)CC1 (centres undefined)	4	-4	2	-1	.	.
O=C(O)CCC(=O)c1c[nH]c2ccccc12	1	1	-2	8.9*	9	20*
C[C@@H]1CC=C[C@H]2[C@H]1C(=O)N(Cc1ccccc1)[C@H]2c1ccc(-c2ccoc2)cc1F	-11	18	-5	13*	10	8
Cc1ccc(NC(=O)c2ccc(Nc3c([N+](=O)[O-])cc([N+](=O)[O-])cc3[N+](=O)[O-])cc2)cc1	-4	17	-7	10*	23*	12*
Cc1ccc(/C=N/NC(=O)C2CC(=O)N(c3ccccc3)C2)s1 (centres undefined)	0	4	1	10*	0	2
O=C(NCC1CC1)c1ccc(Nc2nc3ccc(Br)cc3[nH]2)cc1	7	-60	9	-19	.	.
COC(=O)[C@]12C[C@H](CC(=O)NCC3CCCCC3)C(=O)N(CCc3ccc(OC)c(OC)c3)C1=C[C@H](C(C)(C)C)O[C@@H]2C	-9	7	-4	9.7*	19	11*
COc1cccc(-c2cccc(-c3nc(C(=O)NCc4ccc5c(c4)OCO5)cc4c3[C@H](CCO)N(S(=O)C(C)(C)C)C4)c2)c1 (some centres undefined)	0	16	3	19*	13	10*
C=CCC1NS(=O)(=O)OC2CCCC12 (centres undefined)	6	0	3	2	.	.
COc1cccc(C(NC(C)=O)c2ccc3cccnc3c2O)c1 (centres undefined)	0	8	4	0	.	.
C(=C\c1ccccc1)/CN1CCN(C(c2ccnc3ccccc23)c2nnnn2-c2ccc3c(c2)OCCO3)CC1 (centres undefined)	-1	-6	-1	-3	.	.
Cc1nc(N2CCCCC2)c2c(C)c(C(=O)Nc3ccc4c(c3)OCCO4)sc2n1	-5	11	2	9.6*	16	11*
CC(=O)NC(c1cccc(F)c1)c1nc(-c2ccc3ccccc3c2)cs1 (centres undefined)	-8	8	-1	0	.	.
O=[N+]([O-])c1ccc(NN=C(c2ccccc2)c2ccccc2)nc1	-5	-3	-9	-3	.	.
C=CCCC(=O)N1CCCC(Cc2cccc(Cl)c2)(C(=O)OCC)C1 (centres undefined)	-11	10	-10	9.1*	-6	0
COc1ccc(CN2C(=O)[C@@H]3Cc4c([nH]c5ccccc45)C(C)(C)N3C2=O)cc1	23	16	17	3	.	.
C[C@H]1CN([C@@H](C)CO)C(=O)CCCn2nncc2CO[C@H]1CN(C)S(=O)(=O)c1ccc(Oc2ccccc2)cc1	5	-6	4	-2	.	.
O=C(CN(C1CC1)S(=O)(=O)c1ccc(S(=O)(=O)NC2CCCCC2)cc1)Nc1ccccc1	11	10	-1	5	.	.
O=C(c1ccccc1Cl)N1N=C(c2cccs2)CC1c1cccc(O)c1 (centres undefined)	-5	11	-5	9.0*	3	3
COc1ccc(C(=O)N2CCCC(c3cc(C(=O)NCc4ccc(F)cc4)no3)C2)cc1 (centres undefined)	-2	6	-4	8.8*	-6	-2
COc1ccc(-c2c(-c3ccc(OCC(=O)NN)cc3O)n[nH]c2C)cc1OC	-4	12	-5	1	.	.
SMILES	NPR2 activator	ADAM10 inh	NPR1 activator	ADAM17 inh	ADAM10 counter	ADAM17 confirm
CCN1CCN(c2cc(SC(C)C)nc(-c3ccc(OC)cc3)n2)CC1	-4	14	-4	13*	23*	15*
CC1(Cc2ccccc2C#N)C(=O)Nc2ccc(OC(F)(F)F)cc21 (centres undefined)	-11	1	-9	-1	.	.
S=C(NCc1ccco1)Nc1cccc(Cl)c1	2	6	1	0	.	.
COc1ccc([N+](=O)[O-])cc1NC(=O)CSc1nc(C)cc(C)n1	7	5	7	5	.	.
COc1ccc(S[C@@H](CCN2CC[C@H](C)CCC2=O)c2ccccc2)cc1	-5	15	-3	14*	16	11*
Cc1cccc(C)c1-n1nnnc1C(c1ccccc1)N1CCN(C/C=C/c2ccccc2)CC1 (centres undefined)	0	14	2	9.4*	10	10*
O=C(CSc1cccc(C(F)(F)F)c1)NC(=O)c1ccccc1	-5	6	4	8.7*	0	6
Cc1cc(O)c2c(-c3ccccc3)cc(=O)oc2c1	-1	2	2	-4	.	.
COc1ccc(-c2n[nH]c(=S)n2-c2ccc(Br)cc2)cc1OC	-14	2	-10	11*	2	37*
Cc1nc(N2CCN(C)CC2)c2c(C)c(C(=O)Nc3ccc(C)c(F)c3)sc2n1	-1	13	-3	8.8*	7	8.8*
CC1(Cc2ccc3c(c2)OCO3)C(=O)Nc2ccc(-c3cccc(C(F)(F)F)c3)cc21 (centres undefined)	-4	-11	-5	4	.	.
O=C(CN(Cc1ccccc1)S(=O)(=O)c1ccccc1)N/N=C/c1ccccc1[N+](=O)[O-]	-8	7	1	4	.	.
C=CCOC(=O)C1=C(C)N=C2SCCC(=O)N2C1c1ccc(OC(=O)c2ccco2)cc1 (centres undefined)	7	-6	0	0	.	.
COC(=O)[C@]12C[C@H](CC(=O)NCC3CCCCC3)C(=O)N(CCc3ccc(OC)c(OC)c3)C1=C[C@H](C1CCCC1)O[C@@H]2C	-4	13	-3	7	.	.
O=C(c1ccc(COCC(F)(F)F)o1)N1CCCCCC1	-3	9	0	11*	-4	-2
O=C(N/N=C/c1cccs1)C1CC(=O)N(c2ccccc2)C1 (centres undefined)	5	2	-1	-4	.	.
CCCN(CCC)CCc1cccc2c1CC(=O)N2	11	-2	3	0	.	.
COc1ccc(C2CC(O)(c3ccccc3)Oc3cc(OC)cc(OC)c32)cc1 (centres undefined)	-9	-19	-4	0	.	.
CCN1C(=O)[C@@H]2[C@@H](c3ccc(-c4ccc(OC)cc4)c(OC)c3)N3CCCC[C@@]3(C(=O)OC)[C@@H]2C1=O	3	2	0	9.3*	-7	-1
